# Only some compounds are listed: those with a hit (about 2.2% of all), similar ones and a draw of the others.
# FUS yeast rescue: FUS proteinopathy suppression in yeast | AID 1347120 | S. cerevisiae FUS-expressing, growth rescue, OD600, 24 h | 0.24% of 390,000 active | Potency, µM (doses to about 76.6 µM), usual class: activators;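 further: plate controls were DMSO vehicle for no effect and reference control for full effect; nearly all actives have a fitted effect of over 55% in size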
#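 Steps: raffinose overnight preculture; dilution to OD 0.005 in 2% galactose minimal medium; compound addition (concentration series); 24hr at 30C, 99% humidity; absorbance read at 600 nm.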
# aSyn rescue: rescues yeast growth from alpha-synuclein toxicity. Yeast expressing alpha-synuclein, growth rescue, BacTiter-Glo, 24 h. Potency, µM (doses to about 46.1 µM), for the others: top-dose growth rescue (activation), hits mostly activators. 0.14% of 370,000 active. AID 652106; further: % of control where 0% means no effect; nearly all actives have a fitted effect of over 65% in size
#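 Screening used galactose-induced yeast with toxic alpha-synuclein levels, exposed to compound for 24 hr at 30 deg C. Cell growth, read with BacTiter-Glo luminescence, gave the measured signal.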
# Mito fusion yeast: inhibitors of mitochondrial division or activators of mitochondrial fusion; S. cerevisiae fusion-defective mutant growth rescue, CellTiterGlo 48 h; AID 485298; Potency, µM (highest dose often 46.1 µM), for the others: at the top dose growth rescue (activation), most hits filed as activators; 0.23% of 320,000 active; further: % of control where 0% means no effect; nearly all actives have a fitted effect of over 45% in size
#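 Temperature-sensitive fusion-defective S. cerevisiae (e.g. fzo1-1, mgm1-5) were grown with compound in YPEG medium (3% ethanol, 3% glycerol) for 48 hours at 37C. Growth rescue was measured as viability by CellTiterGlo luminescence after 10 minutes at ambient.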
# Abeta yeast res: restores growth of yeast expressing A-beta42 peptide | Potency, µM (highest dose often 46.1 µM), hits mostly activators | yeast expressing A-beta42, growth rescue, OD600, 48 h; response scale: 0% DMSO, 100% iron-clioquinol control | 0.063% of 410,000 active | AID 1347071; further: nearly all actives have a fitted effect of over 55% in size
#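 Yeast growth medium received pinned compounds, then yeast cells expressing toxic A-beta were added; plates incubated at 30 C for 48 hr. Growth read as absorbance at 600 nm, normalized to DMSO and equimolar FeCl3 plus clioquinol controls.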
# TDP-43 yeast inh: rescues yeast growth from TDP-43 toxicity | TDP-43 expressing yeast growth rescue, BacTiter-Glo, 24 h | Potency, µM (titrated, usually from 46.1 µM), without a hit: at the highest dose growth rescue (activation), actives largely listed as activators | 1.8% of 410,000 active | AID 652104; further: % of control where 0% means no effect; nearly all actives have a fitted effect of over 50% in size
#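 Growth rescue of TDP-43-toxic yeast measured as ATP luminescence (BacTiter-Glo). Cells grown to mid-log in raffinose, induced in galactose at OD600=0.02, exposed to compound 24 hr at 30 deg C.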
# Active calls of the source: *; i = inactive; ? = inconclusive; . = not tested or not shown; [ ] = another dose, or the depositor's remark. The call rests on the fitted dose curve; in most records, active means well fitted curve in the direction sought with a large enough effect; inconclusive means small, poorly fitted or top-dose-only effect, or another doubt; inactive means no such curve, though single readings can be large; an effect the other way counts as inactive or inconclusive. Potency means the concentration at half of the fitted maximal effect.
SMILES,FUS yeast rescue,aSyn rescue,Mito fusion yeast,Abeta yeast res,TDP-43 yeast inh
CC(=O)NCCc1c[nH]c2ccc(O)cc12,i,-19.8%,-3.9%,i,16.0%
O=C(Nc1ccc2c(c1)OCCO2)C(c1ccc(C(F)(F)F)cc1)n1c(=O)c(-c2cc3ccccc3[nH]2)nc2ccccc21 (stereo not given),i,10µM*,.,?,?
CN(C)S(=O)(=O)Oc1ccsc1C(=O)Nc1ccccc1Cl,i,10.0%,1.4%,i,44.2%
O=C(N/C=N/O)C1=NOC(CNc2ncc(C(F)(F)F)cc2Cl)C1 (stereo not given),i,2.0%,2.1%,i,15.8µM*
COc1ccc(Cn2cc(CN3[C@@H](CC(C)C)COc4cccc(F)c4S3(=O)=O)nn2)cc1,i,.,.,.,.
COc1cc2nc(N3CCCCC3)nc(NC3CC3)c2cc1OC,.,-2.7%,.,.,.
COc1ccc(NC(=S)N(CCN(C)C)C(C)c2ccco2)cc1Cl (stereo not given),.,-0.2%,-5.9%,i,?
CC(=O)c1ccc(N2CCN(c3ncccn3)CC2)cc1,i,-1.5%,25.1µM*,i,12.4%
CCCC[n+]1c(/C=C/c2c(OC)cc(OC)cc2OC)ccc2ccccc21,.,-28.8%,.,.,.
Cc1cccc(CSc2nnc(-c3ccco3)o2)c1,i,-11.8%,0.6%,i,17.8µM*
CCc1ccc(N=c2c([N+](=O)[O-])nn(-c3ccc4c(c3)OCCO4)n2O)cc1,i,-0.3%,-2.8%,?,20µM*
O=[N+]([O-])c1ccccc1/C=N/n1c(C2CCCCC2)n[nH]c1=S,i,2.9%,13.2%,i,31.6µM*
O=C(NCc1ccc2c(c1)OCO2)c1ccc(CSCc2ccc(Cl)cc2)o1,i,18.8%,17.8µM*,i,?
O=C(COCc1cc(-c2ccc3c(c2)OCO3)on1)NCc1ccccc1Cl,i,.,.,i,28.2µM*
Clc1ccc(Nc2nc(C3CC3)cs2)cc1,i,2.4%,-0.6%,i,14.1µM*
COC(=O)c1sc(-c2ccc(C(C)(C)C)cc2)cc1NC(=O)c1ccccc1C(=O)O,i,-89.8%,4.7%,i,23.9%
Cc1cc(C(C)C)n2c(nc3ccccc32)c1C#N,.,.,27.3%,.,.
NC(=S)c1cnn2c(-c3cccc(C(F)(F)F)c3)ccnc12,i,-10.6%,-18.4%,6.31µM*,?
CCNC(=O)C1(C)CCN(C(=O)c2ccc(F)cc2Cl)C1 (stereo not given),i,0.2%,.,i,0.0%
Cc1ccc(OCC(=O)Nc2nnc(S(=O)(=O)N3c4ccccc4CC3C)s2)cc1 (stereo not given),i,.,.,i,19.8%
O=C(CN1C(=O)C2(SCC(=O)N2c2cccc(Cl)c2)c2ccccc21)NCCc1ccccc1 (stereo not given),i,?,.,i,5.1%
CCN(C(=O)COC(=O)c1c2c(nc3ccccc13)/C(=C/c1ccccc1)CC(C)C2)C1CCS(=O)(=O)C1 (stereo not given),.,12.9%,20µM*,i,14.1µM*
CCC(CC)C(=O)Oc1c(C(=O)N(C)C)cccc1-c1ccccc1,i,16.3%,.,i,-5.0%
COc1ccc(C(=O)C2CCCN(C(=O)c3csc(SC)n3)C2)cc1F (stereo not given),i,-6.8%,.,i,26.3%
CC1CCN(C2=C(NS(=O)(=O)c3ccccc3)C(=O)c3ccccc3C2=O)CC1,i,-3.3%,?,i,1.2%
SMILES,FUS yeast rescue,aSyn rescue,Mito fusion yeast,Abeta yeast res,TDP-43 yeast inh
Cc1c(NC(=O)c2cccs2)cccc1-c1nc2ccccc2s1,i,-19.0%,15.8µM*,i,?
COCCn1c(SCc2cnc(-c3ccccc3)s2)nnc1-c1ccncc1,i,-5.8%,-1.9%,i,1.8%
O=C(NC(=S)Nc1ccccc1N1CCCC1)c1cccc(F)c1,i,0.2%,-2.0%,7.94µM*,0.0%
CC1(C)CC(=O)C2=C(C1)Nc1cc3c(cc1C2c1ccc2c(c1)OCO2)OCO3 (stereo not given),35.5µM*,10.3%,2.8%,i,-7.8%
COC(=O)[C@H]1C[C@@]2(C#N)c3ccccc3N(C(=O)OC(C)(C)C)[C@H]2N1C(=O)OC(C)(C)C,i,.,.,.,.
CC(C)N1C(=O)S/C(=C/c2ccc(Sc3nc4ccccc4[nH]3)o2)C1=O,.,0.6%,?,i,22.5%
O=C(c1cccc(C(F)(F)F)c1)N1CCOc2ccccc21,i,-0.6%,32.8%,i,14.1µM*
O=C(COC(=O)c1cccc(Br)c1)NCCc1ccc(F)cc1,i,2.7%,7.0%,?,12.6µM*
CCN(CC)S(=O)(=O)c1ccc(Cl)c(NC(=O)COC(=O)c2ccc(O)cc2)c1,i,-1.7%,-5.8%,i,2.8%
CC(C)CN1C(=O)N2CCc3ccccc3C2CS1(=O)=O (stereo not given),i,.,.,.,.
COc1ccc(/C=C/C(=O)NC(=S)NNC(=O)c2ccco2)cc1OC,i,5.3%,-8.1%,i,13.2%
O=C(c1cn(-c2ccc(Cl)c(Cl)c2)nn1)C1CC1,i,9.8%,1.0%,i,8.91µM*
COc1ccc(C(C)=O)cc1COC(=O)C1CCN(C(=O)c2ccc(Cl)cc2)CC1,?,0.7%[1.84 µM],.,i,20µM*
CCOc1cc(C2NN=C(c3ccccc3)S2)ccc1OCc1ccccc1Cl (stereo not given),i,3.1%,1.0%,i,10µM*
COc1ccc2c3c([nH]c2c1)[C@]1(CCNC=O)Nc2ccccc2C1=NCC3,i,.,.,.,.
CC1CCN(C(=O)CCNS(=O)(=O)c2ccc(Br)cc2)CC1,i,3.55µM*,?,i,-11.3%
CC(=O)c1cccc(NC(=O)C2Cc3c(-c4cccc(C(C)=O)c4)ccnc3O2)c1 (stereo not given),i,-2.0%,.,i,-10.8%
COCCN(CC(=O)NC1CCCCC1)C(=O)/C=C/C(=O)c1ccc(OC)cc1O,i,11.0%,-0.3%,i,14.1µM*
OC1Cc2ccccc2C1Nc1cccc(C(F)(F)F)c1 (stereo not given),.,?,.,i,12.6µM*
Cc1ccc(OCC(=O)NNC(=S)NC(=O)C(C)(C)C)c(Br)c1,i,23.9%,-2.1%,i,5.01µM*
O=C(COc1ccc(-c2nnco2)cc1)NC1CCCc2ccccc21 (stereo not given),i,1.3%,4.7%,i,20µM*
COc1ccc(CCNc2nccn(-c3ccc(C)c(C)c3)c2=O)cc1OC,i,.,.,i,0.0%
CCN=C1S/C(=C\c2cc(OCC)c(O)cc2Br)C(=O)N1CC,i,-0.1%,7.08µM*,i,0.0%
CN(Cc1cnc2nc(N)nc(N)c2n1)c1ccc(C(=O)NC(CCC(=O)O)C(=O)O)cc1 (stereo not given),.,1.8%,.,i,15.8µM*
CCNC(=O)C1=C(O)c2sccc2N(C)S1(=O)=O,i,6.2%,-4.9%,i,8.91µM*
CCC(=O)N1N=C(c2ccc(C)o2)CC1c1ccc(Br)cc1 (stereo not given),.,19.7%,?,i,17.8µM*
COC(=O)[C@]12CCCCC=C1N(CCc1ccc(OC)c(OC)c1)C(=O)[C@H](CC(=O)NCCCCc1ccccc1)C2,8.91µM*,2.7%,.,i,7.8%

# Source: PubChem
